In experiment [1] the test system is rat Adrenergic, Alpha 1B Receptor (Adra1B), gene 24173. Nature of the experiment: NVS_GPCR_rAdra1B: NovaScreen (NVS) G Protein-Coupled Receptor Assay for rat Adrenergic, Alpha 1B Receptor (Adra1B) (AID 2283297). In a few lines: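 Filter-binding radioligand competition on membranes from rat liver, read after 1 h by scintillation counting. Single-concentration duplicate screen at 25 uM, followed by concentration-response on actives, normalised to DMSO.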

Experiment [2] addresses rat Adrenergic, Alpha 1, Non-selective Receptor (Adra1), Adra1a (gene 29412) (UniProt P43140). As to the kind of experiment: NVS_GPCR_rAdra1_NonSelective: NovaScreen (NVS) G Protein-Coupled Receptor Assay for rat Adrenergic, Alpha 1, Non-selective Receptor (Adra1) (AID 2283289). In a few lines:
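Chemicals first screened in duplicate at 25 uM, then actives tested in concentration series up to 50 uM. Binding measured as displacement of radioligand from rat forebrain membrane receptors, 1 h, filtration with scintillation readout; DMSO baseline.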

Experiment [3] deals with human Opioid Receptor Mu (Opiate Mu), OPRM1 (gene 4988) (UniProt P35372). Nature of the experiment: NVS_GPCR_hOpiate_mu: NovaScreen (NVS) G Protein-Coupled Receptor Assay for human Opioid Receptor Mu (Opiate Mu) (AID 2283290).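 Note: hits lower bound tracer signal versus DMSO meaning displacement of the ligand.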 Summed up:
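CHO-derived receptor protein, cell-free; radioligand displacement, filtration + scintillation counting, read at 2.5 h. DMSO = negative control/baseline. Primary: 25 uM single conc, duplicate; secondary: concentration series.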

For experiment [4], the target named is rat Adrenergic, Alpha 1A Receptor (Adra1A), Adra1a (gene 29412) (UniProt P43140). Nature of the experiment: NVS_GPCR_rAdra1A: NovaScreen (NVS) G Protein-Coupled Receptor Assay for rat Adrenergic, Alpha 1A Receptor (Adra1A) (AID 2283296). In a few lines: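 Filter radiodetection after 1 h competitive binding on CEC-pretreated rat cortical membranes. Duplicate single-point screening at 25 uM; active chemicals retested across concentration series.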
Chain of rat Adrenergic, Alpha 1A Receptor (Adra1A), Adra1a (gene 29412) (P43140 whole entry, looked up): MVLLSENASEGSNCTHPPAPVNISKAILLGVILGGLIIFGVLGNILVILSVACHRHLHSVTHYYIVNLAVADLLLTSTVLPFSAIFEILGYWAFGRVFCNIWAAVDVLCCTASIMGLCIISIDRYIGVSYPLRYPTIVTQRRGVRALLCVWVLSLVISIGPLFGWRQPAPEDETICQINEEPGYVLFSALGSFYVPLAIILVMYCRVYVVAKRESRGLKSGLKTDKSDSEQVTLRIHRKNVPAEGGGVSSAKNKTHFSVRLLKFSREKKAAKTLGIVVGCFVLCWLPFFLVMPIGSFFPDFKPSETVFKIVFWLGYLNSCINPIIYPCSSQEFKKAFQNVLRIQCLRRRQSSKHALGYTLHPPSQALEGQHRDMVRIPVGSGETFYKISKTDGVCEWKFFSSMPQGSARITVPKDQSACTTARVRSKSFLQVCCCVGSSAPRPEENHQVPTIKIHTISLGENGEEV

In experiment [5] the target is rat Adrenergic Receptor, Alpha 2 (Adra2), Non-selective Binding, Adra2a (gene 25083) (UniProt P22909). Nature of the experiment: NVS_GPCR_rAdra2_NonSelective: NovaScreen (NVS) G Protein-Coupled Receptor Assay for rat Adrenergic Receptor, Alpha 2 (Adra2), Non-selective Binding (AID 2283299). Summed up:
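Filter-based scintillation counting of radioligand binding to rat cortical membrane receptors, measured 1.25 hours post-dosing; loss of signal versus DMSO indicates displacement. Initial single-concentration duplicate at 25 uM, then concentration series.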

Experiment [6] has as its target rat Adrenergic Receptor, Beta (Adrb), Non-selective Binding, Adrb1 (gene 24925) (UniProt P18090). As to the kind of experiment: NVS_GPCR_rAdrb_NonSelective: NovaScreen (NVS) G Protein-Coupled Receptor Assay for rat Adrenergic Receptor, Beta (Adrb), Non-selective Binding (AID 2283298). Summed up: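 Rat cortical membranes incubated 1 h with beta-adrenergic radioligand and test chemical; bound ligand measured by filtration and scintillation counting. Screen at 25 uM duplicate, then concentration series with 50 uM maximum; loss of signal versus DMSO.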

Experiment [7] has as its target guinea pig Serotonin, 5-Hydroxytryptamine Receptor 4 (5HT4), HTR4 (gene 100135548) (UniProt O70528). As to the kind of experiment: NVS_GPCR_g5HT4: NovaScreen (NVS) G Protein-Coupled Receptor Assay for guinea pig Serotonin, 5-Hydroxytryptamine Receptor 4 (5HT4) (AID 2283294). In a few lines: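 Compounds first screened in duplicate at 25 uM, actives followed up in concentration series. Binding measured as displacement of specific radioligand from guinea pig striatal membranes, 1 h, filter-based scintillation read-out versus DMSO baseline.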

Experiment [8] deals with 5-hydroxytryptamine receptor 2C (pig). As to the kind of experiment: NVS_GPCR_p5HT2C: NovaScreen (NVS) G Protein-Coupled Receptor Assay for pig Serotonin, 5-Hydroxytryptamine Receptor 2C (5HT2C) (AID 2283288). Summed up:
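Radioligand displacement on membranes from pig choroid plexus, detected by filter scintillation counting after 1 h. Tested first at a single 25 uM in duplicate, then in concentration-response for actives; DMSO served as baseline.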

The target in experiment [9] is guinea pig Bradykinin Receptor B2 (BK2), BDKRB2 (gene 100135486) (UniProt O70526). Nature of the experiment: NVS_GPCR_gBK2: NovaScreen (NVS) G Protein-Coupled Receptor Assay for guinea pig Bradykinin Receptor B2 (BK2) (AID 2283292). In a few lines:
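Guinea pig ileum membrane preparation incubated 1 h with radioligand and test chemical; bound counts measured after filtration. Primary duplicate screening at 25 uM, then singleton concentration series with a 50 uM top dose; DMSO as baseline.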

Experiment [10] has as its target mouse Cholecystokinin, CCK2 Receptor (CCKB), Cckbr (gene 12426) (UniProt P56481). Nature of the experiment: NVS_GPCR_mCKKBCentral: NovaScreen (NVS) G Protein-Coupled Receptor Assay for mouse Cholecystokinin, CCK2 Receptor (CCKB) (AID 2283293). Summed up: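 Mouse forebrain membrane preparation incubated 2 h with chemical and radioligand; bound radioactivity counted after filtration. Single-concentration duplicate screen at 25 uM, then concentration series to 50 uM max for hits, DMSO as baseline.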

Structures are written as SMILES. Values joined by “and” are separate entries in the source; they are usually repeats but may differ in a detail not shown here. Identical values can stand only once. Records with an inconclusive call do not appear. Some structures have more than one record in an assay (separate samples or runs), and their calls can disagree. Active and inactive are the calls of the source. Rule for the calls: active = hit-call score of the fitted dose curve at least 0.9, where 1 is the maximum; inconclusive = response in the unintended direction; inactive = score below 0.9.

The AC50 is the midpoint of the concentration-response curve, whichever way the signal moves.

Chain of rat Adrenergic, Alpha 1, Non-selective Receptor (Adra1), Adra1a (gene 29412) (P43140 whole entry, looked up): as above
Chain of human Opioid Receptor Mu (Opiate Mu), OPRM1 (gene 4988) (P35372 whole entry, looked up): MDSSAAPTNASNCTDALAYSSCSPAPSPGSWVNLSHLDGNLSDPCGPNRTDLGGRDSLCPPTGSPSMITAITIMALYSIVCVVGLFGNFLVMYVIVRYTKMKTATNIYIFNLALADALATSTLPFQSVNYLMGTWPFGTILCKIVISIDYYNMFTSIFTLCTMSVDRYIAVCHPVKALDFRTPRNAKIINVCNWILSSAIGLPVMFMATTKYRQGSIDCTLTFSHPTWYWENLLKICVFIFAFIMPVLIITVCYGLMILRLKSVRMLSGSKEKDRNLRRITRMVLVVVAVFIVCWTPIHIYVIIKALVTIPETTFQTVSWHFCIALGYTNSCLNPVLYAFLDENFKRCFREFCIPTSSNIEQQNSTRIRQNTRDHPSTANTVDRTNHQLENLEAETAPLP
Chain of rat Adrenergic Receptor, Alpha 2 (Adra2), Non-selective Binding, Adra2a (gene 25083) (P22909 whole entry, looked up): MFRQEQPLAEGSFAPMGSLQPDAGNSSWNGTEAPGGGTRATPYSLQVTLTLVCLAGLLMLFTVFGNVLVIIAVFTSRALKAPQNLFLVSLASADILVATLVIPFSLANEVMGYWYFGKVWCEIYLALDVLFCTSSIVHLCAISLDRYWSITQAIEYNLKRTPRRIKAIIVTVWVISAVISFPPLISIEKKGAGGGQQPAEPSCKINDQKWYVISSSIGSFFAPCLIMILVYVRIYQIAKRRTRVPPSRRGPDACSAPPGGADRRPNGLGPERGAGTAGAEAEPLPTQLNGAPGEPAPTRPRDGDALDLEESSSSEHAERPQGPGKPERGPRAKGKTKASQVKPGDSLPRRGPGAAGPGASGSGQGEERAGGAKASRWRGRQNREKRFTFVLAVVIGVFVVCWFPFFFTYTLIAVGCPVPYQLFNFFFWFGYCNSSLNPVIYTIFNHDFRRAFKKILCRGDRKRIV
Chain of rat Adrenergic Receptor, Beta (Adrb), Non-selective Binding, Adrb1 (gene 24925) (P18090 whole entry, looked up): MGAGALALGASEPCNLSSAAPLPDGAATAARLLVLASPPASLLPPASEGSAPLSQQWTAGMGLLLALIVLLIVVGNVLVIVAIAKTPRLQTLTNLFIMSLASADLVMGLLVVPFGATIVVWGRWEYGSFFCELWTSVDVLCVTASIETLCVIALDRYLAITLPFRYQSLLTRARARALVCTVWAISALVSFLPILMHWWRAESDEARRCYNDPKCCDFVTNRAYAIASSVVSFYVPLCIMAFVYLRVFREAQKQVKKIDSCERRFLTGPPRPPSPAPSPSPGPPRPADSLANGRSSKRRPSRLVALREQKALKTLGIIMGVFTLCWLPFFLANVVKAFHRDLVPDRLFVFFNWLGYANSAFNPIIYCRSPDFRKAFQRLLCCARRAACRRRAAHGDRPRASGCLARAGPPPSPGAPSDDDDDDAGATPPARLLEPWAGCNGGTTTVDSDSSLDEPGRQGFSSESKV
Chain of guinea pig Serotonin, 5-Hydroxytryptamine Receptor 4 (5HT4), HTR4 (gene 100135548) (O70528 whole entry, looked up): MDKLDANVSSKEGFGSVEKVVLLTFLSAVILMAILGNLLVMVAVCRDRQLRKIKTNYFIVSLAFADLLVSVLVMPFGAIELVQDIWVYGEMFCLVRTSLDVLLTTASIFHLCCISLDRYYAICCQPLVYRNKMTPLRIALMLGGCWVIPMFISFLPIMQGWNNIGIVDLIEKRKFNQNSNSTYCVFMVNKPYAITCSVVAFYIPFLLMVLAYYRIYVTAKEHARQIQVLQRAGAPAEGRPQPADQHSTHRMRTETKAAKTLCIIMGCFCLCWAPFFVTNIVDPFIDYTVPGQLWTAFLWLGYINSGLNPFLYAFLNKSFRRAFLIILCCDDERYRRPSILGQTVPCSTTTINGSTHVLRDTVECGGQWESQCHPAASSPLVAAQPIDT
Chain of guinea pig Bradykinin Receptor B2 (BK2), BDKRB2 (gene 100135486) (O70526 whole entry, looked up): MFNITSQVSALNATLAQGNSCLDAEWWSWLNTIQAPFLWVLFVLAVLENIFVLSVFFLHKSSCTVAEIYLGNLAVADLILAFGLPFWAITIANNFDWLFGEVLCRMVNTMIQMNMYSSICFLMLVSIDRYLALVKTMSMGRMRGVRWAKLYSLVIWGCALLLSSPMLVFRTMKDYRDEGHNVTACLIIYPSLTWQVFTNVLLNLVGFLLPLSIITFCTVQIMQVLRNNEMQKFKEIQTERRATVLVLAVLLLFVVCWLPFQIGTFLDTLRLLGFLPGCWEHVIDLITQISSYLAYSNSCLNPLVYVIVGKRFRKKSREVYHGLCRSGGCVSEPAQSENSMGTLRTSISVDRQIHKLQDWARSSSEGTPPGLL
Chain of mouse Cholecystokinin, CCK2 Receptor (CCKB), Cckbr (gene 12426) (P56481 whole entry, looked up): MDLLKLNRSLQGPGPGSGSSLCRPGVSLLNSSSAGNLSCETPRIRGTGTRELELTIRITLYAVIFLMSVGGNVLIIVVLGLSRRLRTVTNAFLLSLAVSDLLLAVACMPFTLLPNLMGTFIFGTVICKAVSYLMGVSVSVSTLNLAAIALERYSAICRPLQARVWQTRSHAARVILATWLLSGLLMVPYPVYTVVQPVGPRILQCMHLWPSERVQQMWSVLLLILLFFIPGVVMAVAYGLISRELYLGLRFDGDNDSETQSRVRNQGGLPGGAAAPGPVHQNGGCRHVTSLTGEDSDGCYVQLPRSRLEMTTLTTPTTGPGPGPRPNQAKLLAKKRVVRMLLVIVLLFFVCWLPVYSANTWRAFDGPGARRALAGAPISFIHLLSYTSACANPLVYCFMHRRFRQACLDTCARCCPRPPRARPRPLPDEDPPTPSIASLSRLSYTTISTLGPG

As for `Cn1cnc2c1c(=O)[nH]c(=O)n2C`, in [1], the result was inactive.
Regarding `O=C(N[C@@H](c1ccccc1)[C@@H]1CCCCN1)c1cccc(C(F)(F)F)c1Cl`, the result in experiment [2] was inactive. Further, the results for the AC50 in experiment [3], in experiment [4] and in [5] were 10.8 µM (active), 16.7 µM (active) and 39.2 µM (active), respectively.
For the molecule `CCCCCCCCCC[N+](C)(C)[O-]`, in experiment [6], the outcome was inactive.
Take `COc1ccc(OC(F)(F)F)cc1CN[C@H]1CCCN[C@H]1c1ccccc1`: the AC50 in [3] was 7.3 µM (active); in experiment [7] it was 12.2 µM (active); in experiment [4], 25 µM (active); in experiment [1] it was 14.8 µM (active); in experiment [5], 13.1 µM (active).
Regarding `COC(=O)[C@H]1[C@H]2C[C@@H]3c4[nH]c5cc(OC)ccc5c4CCN3C[C@H]2C[C@@H](OC(=O)c2cc(OC)c(OC)c(OC)c2)[C@@H]1OC`, the result in experiment [8] was inactive. Further, the values for the AC50 in [3], in [7] and in [1] were 7.12 µM (active), 5.67 µM (active) and 21.1 µM (active), respectively.
Consider `CCCCC(CC)COP(=O)(OCC(CC)CCCC)OCC(CC)CCCC` (configuration not stated), for which, in experiment [3], the outcome was inactive.
In the case of `CC(=O)O[C@]1(C(C)=O)CC[C@H]2[C@@H]3C=C(Cl)C4=CC(=O)[C@@H]5C[C@@H]5[C@]4(C)[C@H]3CC[C@@]21C`, in experiment [3], the AC50 is 474 nM (active) and 612 nM (active); the molecule was called inactive.
Regarding `Cc1cn([C@H]2C=C[C@@H](CO)O2)c(=O)[nH]c1=O`, the result in experiment [9] was inactive.
On to `CN(C)CCCN(C)CCCN(C)C`, for which the call in experiment [7] and in experiment [1] was inactive.
On to `C/C=C/c1ccc(OC)cc1`, for which the concentration at half-maximal activity (AC50) in [6] is 0.28 µM (active).
In the case of `CCCCCCCCCCCCCCOS(=O)(=O)O`, the values for the AC50 in experiment [3] and in experiment [1] were 8.03 µM (active) and 20.9 µM (active), respectively.
With `CN(C)CCCN1c2ccccc2Sc2ccc(Cl)cc21`, the AC50 in [3] is 10.3 µM (active); in experiment [7], 15.3 µM (active); in [1], 0.0108 µM (active).
For `CN(C)C(=O)NC1(c2ccccc2)CCN(CCC[C@]2(c3ccc(Cl)c(Cl)c3)CCCN(C(=O)c3ccccc3)C2)CC1`, the AC50 in [8] was 2.57 µM (active); in experiment [2] it was 6.25 µM (active); in [3], 3.14 µM (active). Besides, in [4], the molecule was called inactive.
Turning to `CCc1nc(N)nc(N)c1-c1ccc(Cl)cc1`, the AC50 in experiment [8] is 7.09 µM (active); in experiment [2] it was 8.12 µM (active); in experiment [7], 4.48 µM (active); in [4], 2.37 µM (active); in experiment [1] it was 4.4 µM (active); in experiment [5], 6.56 µM (active).
For the molecule `C=CCc1ccc(OC)c(OC)c1`, the result in [8] was inactive.
In the case of `CC(COCC(C)OC(=O)c1ccccc1)OC(=O)c1ccccc1` (configuration not stated), the outcome in experiment [8] was inactive.
Consider `Nc1nc(=S)c2[nH]cnc2[nH]1`, for which the result in [3] was inactive.
With `CC(C)COC(=O)CCCCC(=O)OCC(C)C`, the molecule was classed as inactive in experiment [7].
In the case of `O=C(O)c1[nH]n(-c2ccc(S(=O)(=O)O)cc2)c(=O)c1N=Nc1ccc(S(=O)(=O)O)cc1`, the molecule was called inactive in experiment [2]. In addition, the AC50 in [7] was 15.9 µM (active).
For `Cc1ccc(C(C)(C)C)c(O)c1`, the result in experiment [2] and in experiment [4] was inactive.
As for `CSc1ccc(Oc2ccc(S(N)(=O)=O)cc2CN(C)C)cc1C`, the AC50 in experiment [8] was 19.2 µM (active); in experiment [2], 1.08 µM (active); in experiment [3] it was 8.3 µM (active); in experiment [7], 0.621 µM (active); in experiment [4] it was 6.58 µM (active); in experiment [1] it was 0.875 µM (active). In addition, the figures for the AC50 in experiment [6] and in experiment [5] were 25 µM (active) and 10.6 µM (active), respectively.
As for `Cc1occc(=O)c1O`, in experiment [3], the call was inactive.
Regarding `CCCCc1nc2cccnc2n1Cc1ccc(-c2ccccc2-c2nnn[nH]2)cc1`, the AC50 in experiment [10] is 15.4 µM (active).
For the molecule `CC(C)c1cccc(C(C)C)c1`, the molecule was called inactive in experiment [7].
As to `NC(=Nc1ccccc1)Nc1ccccc1`, the molecule was called inactive in experiment [2] and in [5]. Also, in experiment [4], the half-maximal activity concentration (AC50) is 8.43 µM (active).
As to `CCN(CC)CCOc1ccc(C(=C(Cl)c2ccccc2)c2ccccc2)cc1`, the half-maximal activity concentration (AC50) in experiment [8] is 21 µM (active) and 5.8 µM (active) and 15.9 µM (active); in experiment [2], 7.75 µM (active); in experiment [7], 11.4 µM (active); in experiment [4], 21 µM (active); in experiment [1], 21 µM (active). Besides, the molecule was called inactive in [9].
With `CC(C)NCC(O)c1ccc(O)c(O)c1` (configuration not stated), the result in experiment [1] was inactive.
Consider `Cc1cc(SC2=C(O)C[C@@](CCc3ccc(N)cc3)(C(C)C)OC2=O)c(C(C)(C)C)cc1CO`, for which the molecule was classed as inactive in [4].
On to `O=Cc1ccccc1C=O`, for which the molecule was classed as inactive in experiment [1].
Turning to `CC(=O)CC(c1ccccc1)c1c(O)c2ccccc2oc1=O` (configuration not stated), the call in experiment [7] was inactive.
As for `S=c1[nH]c2ccccc2s1`, the molecule was called inactive in experiment [8] and in experiment [3].
For `CCC(C)N(C)C(=O)c1cc2ccccc2c(-c2ccccc2Cl)n1` (configuration not stated), in [10], the AC50 was 2.61 µM (active).
`CN(C)C(=O)NC1(c2ccccc2)CCN(CC[C@@]2(c3ccc(F)c(F)c3)CN(C(=O)c3ccccc3)CCO2)CC1`: the AC50 is 16.7 µM (active) in experiment [8], 14.9 µM (active) in experiment [3] and 8.08 µM (active) in experiment [4].
As for `Oc1ccccc1O`, the result in experiment [3] was inactive.
Consider `Oc1ccc(O)cc1`, for which the AC50 in experiment [3] is 15.3 µM (active).

The record behind these values is PubChem BioAssay (EPA / NIEHS).
